# An excerpt weighted towards active compounds, which were near 4.1% of everything screened.
# CSC inhib: blocks cancer stem cells | cancer stem cell-like cells viability, luminescence | inhibition, % at 7.5 µM | 1.1% of 300,000 active | AID 2717; in the data active = inhibition above about 75%; inconclusive = no clear call, values can overlap the other calls; tested in HMLE shEcad cells
# Mdm2-MdmX inh: disrupts the human Mdm2-MdmX interaction. O15151+Q00987. SaOS-2 split-luciferase Mdm2/MdmX complementation, luminescence. inhibition, % at 8 µM. 3% of 330,000 active;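 active = inhibition of at least 50% at 8 µM in the primary screen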
# aSyn 5UTR inh: 5' untranslated region of α-synuclein, MLPCN primary screen; inhibition, % (tested at 7.5 µM); AID 1813; alpha-synuclein 5'UTR reporter, inhibitor activity; 0.82% of 300,000 active; in the data active = inhibition above about 60%; inconclusive = no clear call, values can overlap the other calls;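 note: H4 neuroglioblastoma cells stably carrying SNCA 5'UTR luciferase fusion; 0% = DMSO wells and 100% = positive control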
# A1 inh: inhibitors of the anti-apoptotic protein A1, read as caspase activation; MEF A1-2A-BIM cells, Caspase-Glo 3/7 luminescence, 3 h; percent of clofoctol response, vehicle zero; caspase activation, % (test concentration not listed); 0.066% of 330,000 active; AID 2462;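 active = over half of replicate activation scores above 10%, or exactly half above 10 with the replicate mean above 10; inconclusive = replicate mean below 10 yet half the replicates above 10; inactive = over half of replicates below 10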
# Beta apoptosis: blocks beta cell apoptosis | INS-1E cytokine-induced death, ATP luminescence, 48 h; percent of positive-control rescue, neutral wells zero | protection from apoptosis, % (test concentration not listed) | 0.8% of 300,000 active;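 active = Every replicate reaches about 75%, or at least half do and their mean reaches it too, limit read from the data; inconclusive = At least half of replicates reach the limit but their mean does not; inactive = Under half of replicates reach the limit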;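 note: 0% = cytokine-treated negative control wells and 100% = positive control rescue; higher means more ATP so stronger rescue from cytokine killing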
# Mdm2 MdmX conf: confirmation of human Mdm2/MdmX interaction inhibitors; inhibition, % at 8 µM; 55% of 10,000 active; Mdm2-MdmX binding, luminescent assay; AID 489028; shares compounds with Mdm2-MdmX inh; in the data active = inhibition above about 40%
# Full FLuc ctr: full-length luciferase inhibition in Mdm2/MdmX counter-screen; inhibition, % at 8 µM; SaOS-2 full-length luciferase counterscreen, luminescence; shares compounds with Mdm2-MdmX inh; 77% of 6,200 active;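 active = mean inhibition at 8 µM reaching about 37%, which flags the compound as non-specific, limit read from the data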;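 note: p53-null SaOS-2 cells with luciferase driven by a doxycycline-inducible promoter; compound on cells about two nights before reading with doxycycline added after day one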
# An asterisk follows results filed as active; u = inconclusive; x = no result shown.
SMILES,CSC inhib,Mdm2-MdmX inh,aSyn 5UTR inh,A1 inh,Beta apoptosis,Mdm2 MdmX conf,Full FLuc ctr
C=CCNc1cc(F)ccc1S(=O)(=O)NCC=C,x,16,x,x,x,x,x
Nc1nc2ccccc2n1/N=C/c1cccnc1,x,22,-38,0,-11,x,x
Cc1ccc(-c2cc(-c3ccccc3)c(C#N)c(N)n2)o1,5,15,14,2,-14,x,x
O=C(Cn1[nH]c(=O)c2ccccc2c1=O)NCCN1C(=O)S/C(=C\c2ccccc2)C1=O,-3,18,x,2,0,x,x
Cc1ccccc1C1C(C#N)=C2NC(=O)c3c(sc4c3CCCCC4)N2C2=C1C(=O)CC(C)(C)C2 (stereo not given),15,82*,-9,-1,0,63*,38*
Cc1cc(S(=O)(=O)c2ccc([N+](=O)[O-])cn2)ccc1Br,98*,99*,13,0,17,99*,39*
Cn1ccsc1=NC(=O)c1ccc(S(C)(=O)=O)c([N+](=O)[O-])c1,5,51*,-21,-1,-25,23,x
C[C@H](NC(=O)c1nc[nH]c1C(=O)N[C@@H](Cc1ccccc1)C(=O)OC(C)(C)C)C(=O)OC(C)(C)C,x,26,28,0,-1,x,x
CCc1cccc(C)c1NC(=O)COC(=O)c1c2c(nc3ccccc13)/C(=C\c1cccs1)CCC2,33,30,-4,-1,13,x,x
Cc1ccc(/C=C/C(=O)O)cc1S(=O)(=O)N1CCc2ccccc21,-8,-10,-3,0,-10,x,x
COc1ccc(C2CC(c3ccccc3C(F)(F)F)=NN2c2ccc(S(N)(=O)=O)cc2)cc1 (stereo not given),x,67*,x,x,x,62*,70*
Clc1ccc(CSc2ccc(-c3ccccn3)nn2)cc1,127*,60*,-132,-2,84*,60*,43*
CCCC(O)(c1ccc(Cl)cc1)C(CN1CCOCC1)c1ccccc1 (stereo not given),x,2,15,x,x,x,x
Cc1cc2c(=O)n(Cc3ccco3)c(SCC(=O)N3CCCc4ccccc43)nc2s1,17,57*,30,1,5,21,x
CCN(CC(=O)Nc1c(F)cccc1F)C(=O)C1(c2ccccc2)CC1,-8,1,21,0,7,x,x
O=C(Nc1ccc(NC(=S)NC(=O)C(c2ccccc2)c2ccccc2)cc1)c1ccccc1,49,51*,8,0,36,49*,42*
Cc1cc([N+](=O)[O-])cc(/C=N\NC(=O)C2COc3ccccc3O2)c1O (stereo not given),10,52*,22,-4,8,40*,28
CCc1cccc(NC(=O)Cn2c(=O)n(CCC(=O)NCC3CCCO3)c(=O)c3cc(OC)c(OC)cc32)c1 (stereo not given),-2,39,20,0,0,x,x
Cc1ccc(Nc2nc(C)c3c(n2)CC(C)CC3=O)c(C)c1 (stereo not given),-4,23,3,-1,1,x,x
COc1ccccc1NC(=O)c1cc([N+](=O)[O-])ccc1N1CCOCC1,-7,14,16,0,3,x,x
COc1ccc(N/N=C/c2c(C(=O)O)ccc3ccccc23)cc1,109*,86*,56,1,116*,90*,24
O=C(COc1ccc(Cl)cc1)NNC(=O)c1ccccn1,5,27,-3,-1,2,x,x
Cc1c(/C=N/Nc2nc3ccccc3[nH]2)c2ccccc2n1C,35,93*,-61,-1,117*,48*,71*
CCN(CC(=O)Nc1cccc(OC)c1)c1ncnc2sc(C)c(C)c12,5,12,-24,0,21,x,x
Cc1ccc(S(=O)(=O)c2nnn3c2nc(NC2CCN(Cc4ccccc4)CC2)c2ccccc23)cc1C,21,64*,0,1,x,39,52*
SMILES,CSC inhib,Mdm2-MdmX inh,aSyn 5UTR inh,A1 inh,Beta apoptosis,Mdm2 MdmX conf,Full FLuc ctr
COc1ccc(-c2cc(C)no2)cc1S(=O)(=O)N(C)c1ccc(C)c(C)c1,23,15,28,1,1,x,x
CC(C)Cc1ccc(C(C)C(N)=NCCc2ccccc2)cc1 (stereo not given),59,81*,-75,0,11,72*,48*
COc1ccc(C2=COc3ccccc3C(=O)N2)cc1,7,4,-57,-2,-6,x,x
CCCCCC1=C(C(=O)OC)C(C(=O)OCC)N(S(=O)(=O)C(F)(F)F)c2ccccc21 (stereo not given),x,8,x,x,x,x,x
Cc1ccc([C@H]2C(C(=O)O)=CC[C@@H](c3ccc4c(c3)OCO4)N2S(=O)(=O)c2ccc(C)cc2)cc1,x,13,x,x,x,x,x
Cc1cc(C)n(-c2nc3nonc3nc2Nc2cccc(C)c2C)n1,-11,51*,3,-1,-2,20,x
CCn1c(=O)c(C(=O)Nc2ccccc2S(N)(=O)=O)c(O)c2ccccc21,x,56*,-39,0,-3,3,x
COc1ccc(OC)c(-c2nnc3n2N=C(c2ccc(OC)c(OC)c2)CS3)c1,x,66*,x,0,39,60*,79*
O=C(c1cc(-c2cccnc2)nc2ccc(Br)cc12)N1CCN(c2ncccn2)CC1,4,52*,29,0,-3,51*,101*
O=C1C(Cc2ccccc2)Nc2ncnc(N3CCN(c4ccccc4)CC3)c2N1Cc1ccc(Cl)cc1 (stereo not given),31,42,23,0,-5,x,x
COc1ccc(/C=N/NC(=O)c2[nH]nc3c2CCc2ccccc2-3)cc1OC,35,56*,47,0,41,68*,74*
CCn1c(=O)cc(SCC(=O)N2CCN(c3ccccc3F)CC2)c2ccccc21,24,56*,-2,-1,-2,44*,86*
COc1ccc(-c2nc(NC(=O)C3CCN(c4nc5ccccc5o4)CC3)sc2C)cc1,49,51*,-4,0,24,29,x
CCS(=O)(=O)c1ccc2c(c1)N(S(=O)(=O)c1ccc(Cl)cc1)CC(C(=O)O)O2 (stereo not given),0,23,0,0,-3,x,x
CS(=O)(=O)c1ccc2nc(NC(=O)CCNC(=O)c3ccc(Cl)cc3)sc2c1,x,-22,x,x,x,x,x
Cn1c(=O)[nH]c(=O)c2c1nc(SCC(N)=O)n2Cc1cccc(Br)c1,7,63*,-6,0,-8,32,x
O=C1CCC(c2ccc3c(c2)CCC3)=NN1,-8,14,41,-1,1,x,x
Cc1cc(Oc2nc3c(C)cccn3c(=O)c2/C=C(\C#N)S(=O)(=O)c2ccccc2)ccc1Cl,-7,52*,9,0,8,7,x
N#Cc1cnn(-c2ccccc2)c1NC(=O)CN1CCN(c2ccccc2)CC1,-7,16,-6,0,-2,x,x

# Assay outcomes from PubChem.
